KinaseGlo FLuc = Kinase-Glo luciferase inhibition (counter-screen). Q27757. Kinase-Glo luciferase, ATP luminescence, 8 min. Potency, µM (titrated, usually from 38.3 µM), without a hit: at the highest dose activity change, negative = inhibition, actives largely listed as inhibitors. 200,000 compounds, 0.28% hits. AID 1379; note: % is set by controls: 0 for no effect and ±100 for the full control effect; nearly all actives have a fitted effect of over 60% in size
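Substrate mix (final 50 mM imidazole pH 7.2, 50 mM KCl, 7 mM MgCl2, 10 uM ATP, 0.01% Tween 20, 0.05% BSA) plus pin-tool compound, then Kinase-Glo detection mix; 8 min ambient, luminescence read.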
SMN2 splice up = increases expression of the SMN2 splice variant | Potency, µM (series often up to 46.1 µM), inactives show at the top dose activity change, positive = activation, usual class: activators | 210,000 compounds, 2.8% hits | HEK293 SMN2-luciferase splicing reporter, luminescence, 30-36 h | AID 1458; note: % of control where 0% means no effect; nearly all actives have a fitted effect of over 55% in size
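HEK293 cells carry an SMN2 minigene-luciferase reporter in which exon 7 inclusion puts luciferase in frame. Cells were seeded at 2000 cells/well, attached for 10-12 hours, then exposed to compounds for 30-36 hours at 37C before ONE-Glo luminescence.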
Rab9 prom act = activators of Rab9 promoter | Potency, µM (titrated, usually from 9.22 µM), for inactives: at the top dose activation, negative = inhibition, most hits filed as activators | Huh7 Rab9 promoter-luciferase reporter, luminescence, 24 h | AID 485297 | 320,000 compounds, 2.8% hits; note: % of control where 0% means no effect; nearly all actives have a fitted effect of over 60% in size
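Stable Rab9-luc Huh7, 1500 cells/well, 2 h settle; cmpd in DMSO, 24 h, 37 °C/5% CO2; luciferase reagent 10 min RT; luminescence.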
FLuc modulator = inhibits or activates purified firefly luciferase, miR-21 counter-screen; purified FLuc, Km substrates, luminescence inhibition; Potency, µM (titrated, usually from 57.5 µM), inactives show at the top dose activity change, negative = inhibition, actives largely listed as inhibitors; 360,000 compounds, 6.9% hits;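 note: plate controls were vehicle for no effect and reference inhibitor for full effect; nearly all actives have a fitted effect of over 55% in size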
Target sequence (P08659 whole entry, looked up): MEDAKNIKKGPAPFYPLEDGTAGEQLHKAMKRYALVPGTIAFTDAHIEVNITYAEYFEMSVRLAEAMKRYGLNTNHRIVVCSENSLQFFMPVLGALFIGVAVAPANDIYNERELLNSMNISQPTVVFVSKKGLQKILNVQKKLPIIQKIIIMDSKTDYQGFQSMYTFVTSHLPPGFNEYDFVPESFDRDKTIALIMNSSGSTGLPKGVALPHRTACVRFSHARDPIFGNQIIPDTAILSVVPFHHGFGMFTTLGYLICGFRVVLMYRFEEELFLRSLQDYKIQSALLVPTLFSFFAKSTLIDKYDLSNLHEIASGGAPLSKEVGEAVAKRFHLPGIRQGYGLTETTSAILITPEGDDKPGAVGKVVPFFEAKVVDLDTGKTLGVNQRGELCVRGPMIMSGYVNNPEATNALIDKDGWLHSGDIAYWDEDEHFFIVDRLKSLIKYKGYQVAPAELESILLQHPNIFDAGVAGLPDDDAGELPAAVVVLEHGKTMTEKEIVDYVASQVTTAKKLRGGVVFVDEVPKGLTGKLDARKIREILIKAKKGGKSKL
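Biochemical qHTS of compounds, final roughly 60 µM downward over six points, against 10 nM purified firefly luciferase using Km concentrations of substrates (10 uM D-luciferin, 10 uM ATP) in Tris acetate pH 7.5 buffer; luminescence output.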
ELG1 genotoxic = genotoxicity induction in ELG1-luciferase HEK293T cells; AID 504466; HEK293T ELG1-luciferase reporter, luminescence, 16 h; 330,000 compounds, 1.3% hits; Potency, µM (top dose mostly 46 µM), without a hit: top-dose activity change, positive = activation, actives largely listed as activators; note: % of control where 0% means no effect; nearly all actives have a fitted effect of over 60% in size
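Screening used a luciferase reporter fused to human ELG1 in HEK293T cells. Luminescence was read on a CCD plate imager after 16 hr exposure and 30 min ONE-Glo incubation.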
NPC1 promoter act = NPC1 promoter activation | Huh7 NPC1 promoter luciferase reporter, 24 h | Potency, µM (titrated, usually from 9.22 µM), without a hit: at the highest dose activation, hits mostly activators | 320,000 compounds, 2.4% hits | AID 485313; note: % of control where 0% means no effect; nearly all actives have a fitted effect of over 60% in size
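Quantitative HTS used a cell-based reporter: Huh7 cells stably bearing the NPC1 promoter upstream of luciferase were treated with compounds for 24 h, and promoter activation was read as luminescence.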
* marks the source's active call; other numbers are inactive results; ? = inconclusive; . = no result shown; [ ] = dose if it differs, or a comment. Compounds with a hit are over-represented: about 7.4% of the library has one in this group of screens. Calls come from the whole dose curve; as a rule, active = well fitted curve in the direction sought with a large enough effect; inconclusive = small, poorly fitted or top-dose-only effect, or another doubt; inactive = no such curve, though single readings can be large; an effect the other way counts as inactive or inconclusive. Potency is the fitted concentration of half-maximal effect.

SMILES	KinaseGlo FLuc	SMN2 splice up	Rab9 prom act	FLuc modulator	ELG1 genotoxic	NPC1 promoter act
Cc1cc(-n2c(C)nc3ccccc3c2=O)ccc1NC(=O)c1cccc([N+](=O)[O-])c1	.	.	.	0%	.	.
Nc1nc(N2CCN(C(=O)c3ccco3)CC2)nc2ccc(Br)cc12	-2%	7.9µM*	1.1µM*	9.5µM*	?	2µM*
Cc1cccc(NC(=O)c2ccc3c(c2)CCN3S(C)(=O)=O)c1	.	.	?	15µM*	?	?
Nc1ccc2oc(-c3cccc4ccccc34)nc2c1	-6%	10%	8%	13µM*	8%	-2%
CCN(C(=O)c1cn(CC)c(=O)c2cc(OC)c(OC)cc12)c1ccc(C)c(C)c1	.	-18%	.	-3%	.	.
N#CCCn1c(=O)c(-c2ccccc2)nc2cnc(N3CCNCC3)nc21	-2%	-14%	.	.	.	.
O=C(Nc1sc(-c2ccccc2)cc1C(=O)O)c1ccccc1	.	.	2.8µM*	?	23%	3.2µM*
COc1cc(N=Nc2ccccc2C(=O)O)ccc1O	.	.	-10%	?	1%	0%
COc1ccc(/C=C/c2nnc(NC(=O)C(C)(C)C)s2)cc1	.	.	19%	8.5µM*	2%	22%
O=C(Nc1cccs1)Nc1ccc(F)cc1F	0%	10%	?	?	5%	25%
C[C@@H](NC(=O)[C@@H]1Cc2ccccc2CN1)C(=O)Nc1ccc2c(c1)OCCO2	.	.	27%	21µM*	?	30%
NC(=O)c1ccccc1N/C=C/C(=O)c1cccs1	?	7.1µM*	0.89µM*	2.7µM*	2.1µM*	1.8µM*
CCn1cc(C(=O)N2CCN(c3ccccc3)CC2)c(=O)c2cc(S(=O)(=O)N3CCCC3)ccc21	.	1%	.	0%	.	.
N#Cc1cccc(Nc2ncnc3c2cnn3-c2cccc(Cl)c2)c1	.	.	.	-17%	.	.
Cc1nnc2nc(-c3ccccc3)nc(-c3ccccc3)n12	.	.	9%	-7%	-5%	-1%
O=C(Nc1nc2ccccc2[nH]1)c1cccc(S(=O)(=O)N2CCOCC2)c1	-5%	22%	13%	?	-5%	19%
Cc1cc(C)nc(SCC(=O)N/N=C/c2ccc3c(c2)OCO3)n1	.	.	28%	9.5µM*	?	?
O=C(NC1CCCCCCC1)c1cc(F)c(F)cc1Cl	1%	?	?	?	?	?
O=c1c2ccccc2nc2ccc(NCc3cccs3)nn12	-2%	16µM*	1.6µM*	8.5µM*	-20%	3.5µM*
COc1ccc(CNc2nccs2)cc1OC	.	.	-4%	10%	1%	0%
Cc1cccc(-n2ncc3c(N4CCN(c5ccccc5)CC4)ncnc32)c1	.	.	.	-2%	.	.
Cc1ccc(SCc2ccc(C(=O)Nc3ccccc3C(=O)NC(C)C)cc2)cc1	.	.	-1%	3%	10%	2%
CC(=O)Nc1nc(C)cs1	0%	-7%	0%	-2%	4%	-5%
CCCc1ccc2oc(C(=O)NCCc3cnn(C)c3)c(C)c2c1	.	.	1.8µM*	13µM*	?	3.5µM*
COc1cc(CNC(=O)c2cccc(COc3ccc(Cl)cc3)c2)cc(OC)c1	2%	2.5µM*	0.22µM*	11µM*	?	0.71µM*
C/C(=N\NC(=O)c1cc2ccccc2cc1O)c1ccccn1	.	.	-24%	4.8µM*	?	2µM*
Cc1cccc(NS(=O)(=O)c2ccc3c(c2)CCN3C(=O)C2CC2)c1C	.	-24%	.	?	.	.
O=C(NCc1cccnc1)C1COc2ccccc2O1 (stereo not given)	4%	-10%	3%	1%	1%	-1%
O=c1cc(-c2ccccc2)oc2ccccc12	.	?	?	?	21µM*	?
CCOC(=O)c1oc2c(c1C)/C(=N/O)CCC2	11µM*	22µM*	26%	?	?	?
